Experimental findings from PubChem BioAssay (EPA / NIEHS) are described below.

Calls of active or inactive are those of the source. Rule for the calls: active = hit-call score of the fitted dose curve at least 0.9, where 1 is the maximum; inactive = score below 0.9.

Usually AC50 stands for the concentration giving half of the maximal activity seen.

Read-out in experiment [1]: Urokinase-type plasminogen activator receptor (uPAR), PLAUR (gene 5329)
The experiment in a line: BSK_CASM3C_uPAR: BioMAP Diversity Plus: CASM3C Assay for Urokinase-type plasminogen activator receptor (uPAR) Biomarker Activity (AID 2283054).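 Note: cell-surface uPAR protein level quantified by ELISA.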 The following applies: primary human coronary artery smooth muscle cells; actives raise or lower the signal.

Read-out in experiment [2]: Vascular cell adhesion molecule 1 (VCAM1), VCAM1 (gene 7412)
The experiment in a line: BSK_CASM3C_VCAM1: BioMAP Diversity Plus: CASM3C Assay for Vascular cell adhesion molecule 1 (VCAM1) Biomarker Activity (AID 2283055).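 Note: VCAM-1 protein level quantified by ELISA on the cells.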 The settings on record: primary human coronary artery smooth muscle cells; actives raise or lower the signal.

Read-out in experiment [3]: Epidermal growth factor receptor (EGFR), EGFR (gene 1956)
Put plainly: BSK_hDFCGF_EGFR: BioMAP Diversity Plus: hDFCGF Assay for Epidermal growth factor receptor (EGFR) Biomarker Activity (AID 2283057). The following applies: primary human foreskin fibroblasts; actives raise or lower the signal. In outline:
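Dosing human primary skin fibroblasts, then measuring surface EGFR by ELISA at 24 h, gives the endpoint; gains and losses relative to DMSO were fitted in both directions.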

Read-out in experiment [4]: Interleukin-8 (IL8), CXCL8 (gene 3576)
Put plainly: BSK_hDFCGF_IL8: BioMAP Diversity Plus: hDFCGF Assay for Interleukin-8 (IL8) Biomarker Activity (AID 2283058). The settings on record: primary human foreskin fibroblasts; actives raise or lower the signal. In outline:
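hDFCGF human dermal fibroblasts; 24 h chemical exposure; IL-8 by ELISA; bidirectional curve fit vs DMSO baseline; gain or loss of signal scored.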

Experiment [5] in a line: BSK_hDFCGF_Proliferation: Cell Proliferation Assessment in the BioMAP Diversity Plus: hDFCGF Assay (AID 2283059).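 Note: curves fitted for both rise and fall of signal versus DMSO baseline.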 The following applies: primary human foreskin fibroblasts. In outline:
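Sub-confluent human foreskin fibroblast cultures receive test chemical […]. Relative cell number is quantified by sulforhodamine B staining (0.1%, after 10% TCA fixation) at 560 nm, with bidirectional fitting referenced to DMSO.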

Read-out in experiment [6]: Macrophage colony-stimulating factor (MCSF), CSF1 (gene 1435)
The experiment in a line: BSK_hDFCGF_MCSF: BioMAP Diversity Plus: hDFCGF Assay for Macrophage colony-stimulating factor (MCSF) Biomarker Activity (AID 2283060). The settings on record: primary human foreskin fibroblasts; actives raise or lower the signal. In outline: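 Human foreskin primary fibroblasts were treated with test chemical for 24 h, and M-CSF was then measured by ELISA. Data were fitted bidirectionally against DMSO as the negative control and activity baseline.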

Read-out in experiment [7]: TIMP metallopeptidase inhibitor 1 (TIMP1), TIMP1 (gene 7076)
Put plainly: BSK_hDFCGF_TIMP1: BioMAP Diversity Plus: hDFCGF Assay for TIMP metallopeptidase inhibitor 1 (TIMP1) Biomarker Activity (AID 2283062). The following applies: primary human foreskin fibroblasts; actives raise or lower the signal. In outline:
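Primary human foreskin fibroblasts in the hDFCGF system were dosed with compound for 24 h, then TIMP-1 was measured by ELISA. Activity was fitted bidirectionally relative to DMSO control; parallel SRB staining assessed cytotoxicity.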

Read-out in experiment [8]: Monokine induced gamma interferon (MIG), CXCL9 (gene 4283)
The experiment in a line: BSK_hDFCGF_MIG: BioMAP Diversity Plus: hDFCGF Assay for Monokine induced gamma interferon (MIG) Biomarker Activity (AID 2283063). The following applies: primary human foreskin fibroblasts; actives raise or lower the signal. In outline:
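ELISA read-out of MIG from primary human dermal fibroblasts 24 h post-dosing. Gain or loss of signal fitted bidirectionally, DMSO as baseline.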

Read-out in experiment [9]: Matrix Metallopeptidase 1 (MMP1), MMP1 (gene 4312)
The experiment in a line: BSK_hDFCGF_MMP1: BioMAP Diversity Plus: hDFCGF Assay for Matrix Metallopeptidase 1 (MMP1) Biomarker Activity (AID 2283064). The settings on record: primary human foreskin fibroblasts; actives raise or lower the signal. In outline: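 MMP1 levels quantified by ELISA 24 h after dosing human dermal fibroblast cultures, with parallel SRB total-protein staining for overt cytotoxicity. Data fitted in both directions against DMSO baseline.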

Read-out in experiment [10]: Vascular cell adhesion molecule 1 (VCAM1), VCAM1 (gene 7412)
Put plainly: BSK_hDFCGF_VCAM1: BioMAP Diversity Plus: hDFCGF Assay for Vascular cell adhesion molecule 1 (VCAM1) Biomarker Activity (AID 2283065).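 For AC50: VCAM-1 protein level quantified by ELISA after 24 h chemical exposure.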 The settings on record: primary human foreskin fibroblasts; actives raise or lower the signal. In outline:
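Primary human foreskin fibroblasts (hDFCGF system) were dosed with chemical and VCAM-1 was measured by ELISA 24 h later. Bidirectional curve fitting used DMSO as negative control and activity baseline.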

Read-out in experiment [11]: Plasminogen activator inhibitor-1 (PAI1), SERPINE1 (gene 5054)
The experiment in a line: BSK_hDFCGF_PAI1: BioMAP Diversity Plus: hDFCGF Assay for Plasminogen activator inhibitor-1 (PAI1) Biomarker Activity (AID 2283066). The settings on record: primary human foreskin fibroblasts; actives raise or lower the signal. In outline: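 Fibroblasts from human foreskin were treated with test chemical. After 24 h, PAI-1 was measured by ELISA. Activity was fitted in both directions relative to DMSO.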

Read-out in experiment [12]: Intercellular Adhesion Molecule 1 (ICAM1), ICAM1 (gene 3383)
Put plainly: BSK_KF3CT_ICAM1: BioMAP Diversity Plus: KF3CT Assay for Intercellular Adhesion Molecule 1 (ICAM1) Biomarker Activity (AID 2283067). The settings on record: primary human keratinocytes with fibroblasts; actives raise or lower the signal. In outline:
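Human keratinocyte plus foreskin fibroblast primary co-culture was exposed to chemical for 24 h. ICAM-1 was then quantified by ELISA, and the data were fit bidirectionally against DMSO as the negative control and baseline.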

Read-out in experiment [13]: Interferon-gamma inducible Protein 10 (IP10), CXCL10 (gene 3627)
The experiment in a line: BSK_KF3CT_IP10: BioMAP Diversity Plus: KF3CT Assay for Interferon-gamma inducible Protein 10 (IP10) Biomarker Activity (AID 2283068). The following applies: primary human keratinocytes with fibroblasts; actives raise or lower the signal. In outline:
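ELISA read-out of IP-10 after 24 h chemical dosing of human skin primary co-culture (keratinocytes, foreskin fibroblasts). Gain or loss of signal relative to DMSO, bidirectional curve fit.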

Experiment [14] is described as follows: BSK_KF3CT_SRB: Viability Assessment in the BioMAP Diversity Plus: KF3CT Assay (AID 2283069). The settings on record: primary human keratinocytes with fibroblasts. In outline:
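Cytotoxicity was gauged by SRB staining (0.1% SRB, 10% TCA fixation, 560 nm) of parallel cultures at 24 h. The cells were primary human skin keratinocytes co-cultured with fibroblasts, and activity was fitted in both directions against DMSO.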

Read-out in experiment [15]: Interleukin-1 alpha (IL1a), IL1A (gene 3552)
The experiment in a line: BSK_KF3CT_IL1a: BioMAP Diversity Plus: KF3CT Assay for Interleukin-1 alpha (IL1a) Biomarker Activity (AID 2283070). The settings on record: primary human keratinocytes with fibroblasts; actives raise or lower the signal. In outline:
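IL-1a was detected by ELISA 24 h after chemical treatment of a co-culture of human skin keratinocytes and foreskin fibroblasts. Gain or loss of signal was fitted against the DMSO baseline.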

Read-out in experiment [16]: TIMP metallopeptidase inhibitor 2 (TIMP2), TIMP2 (gene 7077)
The experiment in a line: BSK_KF3CT_TIMP2: BioMAP Diversity Plus: KF3CT Assay for TIMP metallopeptidase inhibitor 2 (TIMP2) Biomarker Activity (AID 2283071). The settings on record: primary human keratinocytes with fibroblasts; actives raise or lower the signal. In outline:
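Chemicals were dosed onto human skin primary co-cultures of keratinocytes and foreskin fibroblasts, and TIMP-2 was measured by ELISA after 24 hours. Activity in either direction was fitted relative to DMSO.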

Read-out in experiment [17]: Transforming growth factor beta 1 (TGFb1), TGFB1 (gene 7040)
Put plainly: BSK_KF3CT_TGFb1: BioMAP Diversity Plus: KF3CT Assay for Transforming growth factor beta 1 (TGFb1) Biomarker Activity (AID 2283072). The settings on record: primary human keratinocytes with fibroblasts; actives raise or lower the signal. In outline:
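KF3CT co-culture (keratinocytes + fibroblasts), 24 h exposure → TGF-b1 ELISA → bidirectional fit, DMSO = baseline. Parallel SRB total-protein staining (0.1% SRB, 10% TCA fixation, 560 nm) for cytotoxicity.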

Read-out in experiment [18]: C-C motif chemokine 2 (Homo sapiens) (UniProt P13500)
The experiment in a line: BSK_KF3CT_MCP1: BioMAP Diversity Plus: KF3CT Assay for Monocyte Chemoattractant Protein 1 (MCP1/CCL2) Biomarker Activity (AID 2283073). The following applies: primary human keratinocytes with fibroblasts; actives raise or lower the signal. In outline: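 Human keratinocyte plus foreskin fibroblast primary co-culture exposed to chemical for 24 h. MCP-1 levels measured by ELISA. Bidirectional curve fitting relative to DMSO negative control as baseline.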

A short description of experiment [19]: BSK_hDFCGF_SRB: Viability Assessment in the BioMAP Diversity Plus: hDFCGF Assay (AID 2283061).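 Note: cells exposed to compound for 24 h before the read.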 The following applies: primary human foreskin fibroblasts. In outline: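 Human foreskin primary fibroblasts were treated with compound and assessed 24 h after dosing. Total protein was measured by sulforhodamine B staining (0.1% SRB after 10% TCA fixation, 560 nm read) as a cytotoxicity marker, with bidirectional fitting against DMSO baseline.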

Consider `C[C@@H]1C[C@@H]([C@H](O)CC2CC(=O)NC(=O)C2)C(=O)[C@@H](C)C1`, for which the AC50 in experiment [1] was 3.8 µM (active); in [2], 0.926 µM (active); in experiment [4], 7.54 µM (active); in experiment [5], 4.27 µM (active); in [6], 4.1 µM (active); in experiment [7], 2.49 µM (active). Also, the half-maximal activity concentration (AC50) in experiment [8] was 4.4 µM (active); in experiment [9] it was 3.37 µM (active); in experiment [10], 0.915 µM (active); in experiment [11], 2.9 µM (active); in experiment [12] it was 7.24 µM (active); in [13] it was 12.9 µM (active). Also, the concentration at half-maximal activity (AC50) is 11.6 µM (active) in [14]; 31.2 µM (active) in experiment [15]; 8.4 µM (active) in experiment [16]; 2.79 µM (active) in experiment [17]; 0.991 µM (active) in experiment [18]. For the same molecule, the result in experiment [3] was inactive.
Regarding `CC(C)c1ccc(CO)cc1`, the outcome in [1], in experiment [2], in experiment [3], in experiment [4], in [5] and in [6] was inactive. Further, the result in experiment [7], in [8], in [9], in [10], in experiment [11] and in [12] was inactive. Moreover, the outcome in [13], in [14], in experiment [15], in experiment [16], in experiment [17] and in experiment [18] was inactive.
On to `CCOP(=S)(OCC)Oc1ccc(S(C)=O)cc1` (centres undefined), for which the outcome in experiment [1], in experiment [2], in [3], in experiment [5], in experiment [6] and in experiment [7] was inactive. The result in experiment [8], in [9], in experiment [10], in experiment [11], in experiment [12] and in experiment [13] was inactive. The outcome in experiment [14], in [15], in [16], in experiment [17] and in experiment [18] was inactive.
As to `BrCCBr`, the result in experiment [1], in [2], in experiment [3], in [5], in [6] and in experiment [19] was inactive. Further, the outcome in experiment [7], in experiment [8], in experiment [9], in [10], in experiment [11] and in experiment [12] was inactive. Besides, the result in experiment [13], in experiment [14], in experiment [15], in experiment [16], in experiment [17] and in [18] was inactive.
Turning to `C[C@]12CCC(=O)C[C@@H]1CC[C@@H]1[C@@H]2CC[C@]2(C)[C@@H](O)CC[C@@H]12`, the result in experiment [1], in experiment [2], in experiment [3], in experiment [5], in experiment [6] and in [19] was inactive. Moreover, the outcome in [7], in [8], in experiment [9], in experiment [10], in experiment [11] and in experiment [12] was inactive. Further, the outcome in [13], in experiment [14], in experiment [15], in experiment [16], in experiment [17] and in experiment [18] was inactive.
